Data as given in ChEMBL document CHEMBL4513216, “Probing the Open Global Health Chemical Diversity Library for Multistage-Active Starting Points for Next-Generation Antimalarials” (ACS Infect Dis, 2020).
Out of some 69,000 compounds screened, about 8,600 (12%) showed an effect of 50% or more. This excerpt belongs to a sample that is enriched for strong results.

These compounds were tested on Plasmodium berghei (assay: Screen against P. berghei liver stage (PbLuc), transformed with Luciferase, at 10uM). Settings: tested at 10 uM.
Assay type: functional, HepG2
`CC(=O)N1C[C@H]2CC[C@@H](C1)N(S(=O)(=O)c1ccc(C#N)cc1Cl)C2` showed an INHIBITION of 38.3%.
`CC(NCc1ccc(OCC(N)=O)cc1)c1ccc(Cl)cc1Cl` (centres undefined) showed an INHIBITION of 32.2%.
With `CCC(C)(C)C(=O)N1C[C@@H]2C[C@@H](c3nnc(C)[nH]3)O[C@@H]2C1` the INHIBITION was 30.5%.
Work on `CCOc1cc(C)nc(N2CCN(C(=O)CC)CC2)n1` yielded an INHIBITION of 8.25%.
`Cc1cc(C(=O)NCCC(=O)N2CCCc3ccccc32)no1` gave an INHIBITION of 1.51%.
In the case of `CCOc1ccnc(N2CCN(C(=O)c3ccoc3C)CC2)n1`, the INHIBITION was -13.5%.
`O=S(=O)(c1ccccc1)N1CCC2(CCCN2Cc2cccnc2)C1` (centres undefined) was tested, and the INHIBITION was 55.5%.
`Cc1cc(C2CCCN(CCc3ccccn3)C2)n[nH]1` (centres undefined) was tested, and the INHIBITION was -0.0706%.
`Cc1nc(C(=O)N2CCOCC2)cc(N2CCC(C(N)=O)CC2)n1` gave an INHIBITION of 56.1%.
Work on `Cc1occc1C(=O)N1CCC2(CC1)C(c1cnn(C)c1)CC(=O)N2C` (centres undefined) yielded an INHIBITION of 31.3%.
Work on `Cc1c(NC(C)C(C)C)cccc1C(=O)NCc1cnn(C)c1` (centres undefined) yielded an INHIBITION of 29.3%.
With `O=C(NC1CCCC1)c1ccc(C2CCCNC2)nc1` (centres undefined) the INHIBITION was -17.7%.
Work on `Oc1nc(-c2cnccn2)nc2c1CCN(Cc1ccccn1)C2` yielded an INHIBITION of 2.71%.
`CCCc1nc(C)c(C(=O)NCCN2CCOCC2)s1` was tested, and the INHIBITION was -65.3%.
`c1cc(CN2CC[C@H]3O[C@@H](COCC4CCOCC4)CC[C@H]32)ccn1` showed an INHIBITION of 52%.
`Cc1ccc(N2CCN(C(=O)[C@@H]3CCC(=O)N3)CC2=O)cc1` was tested, and the INHIBITION was 4.95%.
In the case of `Cc1ccccc1N1CC(C)N(Cc2ccc(C)c(F)c2F)CC1=O` (centres undefined), the INHIBITION was -8.92%.
`O=C(CCn1ncc2c(Cl)cccc21)NCCCO` showed an INHIBITION of 49.9%.
In the case of `C[S+]([O-])CCNC(=O)N1CCN(c2cc(F)ccc2F)CC1` (centres undefined), the INHIBITION was 0.348%.
In the case of `Cc1nn(C)c(C)c1-c1cnc(C2CCCN(S(C)(=O)=O)C2)cn1` (centres undefined), the INHIBITION was -6.92%.
In the case of `COc1ccc(Oc2ncccc2NC(=O)N2CCOCC2C)cc1` (centres undefined), the INHIBITION was 28.7%.
`Cc1cc(C2CCCN(Cc3nc(Cc4ccccc4)no3)C2)n[nH]1` (centres undefined) was tested, and the INHIBITION was 79.7%.
Work on `Cc1cccc(CNC(=O)Nc2ccn(CCN(C)C)n2)c1` yielded an INHIBITION of -23.8%.
With `CC(=O)c1cccc(OCCCC(=O)N(C)Cc2ccccn2)c1` the INHIBITION was 3.47%.
`CN(C1CCCC1)C(C)(C)C(=O)NCCNC(N)=O` gave an INHIBITION of 32.2%.
`c1coc(CN2C[C@@H]3OCCN(CCN4CCCC4)[C@@H]3C2)c1` showed an INHIBITION of 36.4%.
Work on `COc1c(C)cnc(CNC(=O)CCOCC(C)C)c1C` yielded an INHIBITION of -74%.
`CSCc1cccc(S(=O)(=O)Nc2cc(C)on2)c1` gave an INHIBITION of 8.7%.
Work on `CN(C)C(=O)c1cc(-c2ccncc2)[nH]n1` yielded an INHIBITION of -8.28%.
For `COc1ccc(Br)cc1S(=O)(=O)N(C)Cc1ccc(N(C)C)cc1`, the INHIBITION was 5.76%.
Work on `COc1ccc(C(C)N2CCC(CNC(C)=O)CC2)cc1Cl` (centres undefined) yielded an INHIBITION of 70.3%.
In the case of `CC(O)CN1CCN(C(=O)c2cccc3[nH]ncc23)CC1` (centres undefined), the INHIBITION was -31.8%.
Compound `CC(C)c1cc(C(=O)NCCN2CCOCC2)nc(N2CCCC2)n1` has an INHIBITION of 51.6%.
`CCc1ncc2c(n1)CN(Cc1nc(-c3ccoc3)no1)CC2` was tested, and the INHIBITION was 27.8%.
`CC(C(=O)N1CCCN(c2ncccc2C#N)CC1)n1cncn1` (centres undefined) showed an INHIBITION of 11.4%.
Work on `NC(=O)C1(c2cnccn2)CCCN1C(=O)Cc1ccsc1` (centres undefined) yielded an INHIBITION of 12.84%.
`COCCN1CCC2(CC1)CC(NC(=O)CC1CC1)c1ccccc1O2` (centres undefined) was tested, and the INHIBITION was 56.8%.
`CCOC(=O)c1ccc(S(=O)(=O)NCC(CC)N2CCCC2)cc1` (centres undefined) gave an INHIBITION of -9.2%.
In the case of `Cc1ccc(-c2nc(CN(C)C3CCS(=O)(=O)C3)cs2)o1` (centres undefined), the INHIBITION was 57.7%.
Compound `CC(C)Cc1noc(CN(C)c2ncccn2)n1` has an INHIBITION of -33.3%.
Compound `Cc1cc(C(=O)Nc2n[nH]c(C3CC3)n2)c2c(C)noc2n1` has an INHIBITION of 6.83%.
`CN(C)CCOCc1nnc2n1CCN(Cc1ccc(F)cc1)CC2` was tested, and the INHIBITION was 69.8%.
`COc1cccc(C2(C(=O)NC3CCc4nccn4C3)CCCC2)c1` (centres undefined) showed an INHIBITION of 34.6%.
`CCc1ncc2c(n1)CN(C(=O)CNC(=O)c1ccccc1)C2` was tested, and the INHIBITION was 30.3%.
With `O=S(=O)(C1CC1)N1CC[C@@H]2[C@@H]1CCN2Cc1cccs1` the INHIBITION was 33%.
Work on `CC[C@H](C)[C@H](NC(=O)Cn1ccc2ccc(F)cc21)C(=O)OC` yielded an INHIBITION of -24.6%.
`Cn1c(N2CCOCC2)nc2cc(C(=O)N3CCCOCC3)ccc21` was tested, and the INHIBITION was -24.6%.
For `O=C(C1CCCC1)N1CCC(c2ccnc(Nc3cnccn3)n2)C1` (centres undefined), the INHIBITION was 22%.
With `c1ccc(CNc2ncc(CN3CCCN4CCC[C@H]4C3)cn2)cc1` the INHIBITION was 30.3%.
With `NC(=O)NC(=O)CCN1CCCC1c1nc(C2CCCCC2)co1` (centres undefined) the INHIBITION was -5.33%.
For `Cc1nc(C2CCCNC2)cc(N2CCc3nc(N)sc3C2)n1` (centres undefined), the INHIBITION was 53.6%.
`Cc1c(C(=O)O)sc2nc(C(F)(F)F)ccc12` showed an INHIBITION of -11.9%.
For `CN(C)c1nc2c(c(N3CCc4ccccc4C3)n1)CCNC2`, the INHIBITION was 66.7%.
With `O=C(NCC1CCC1)c1ccc(-n2ccnc2)nn1` the INHIBITION was -15%.
`NC(=O)c1ccc(NC(=O)c2ccncc2Cl)cn1` was tested, and the INHIBITION was 13.8%.
`Cc1ccc(-c2nc(CC3CCN(C)CC3)no2)cc1N1CCNC1=O` was tested, and the INHIBITION was 14.1%.
`COc1cccc([C@H]2CN(C(=O)c3noc4c3CCCC4)C[C@@H]2N)c1` gave an INHIBITION of 31.4%.
With `CN(C(=O)Cn1nc(-c2ccccc2Cl)ccc1=O)C1CCS(=O)(=O)C1` (centres undefined) the INHIBITION was 48.1%.
`O=C(c1cnccn1)N1CCCC2(CCN(Cc3ccsc3)CC2)C1` was tested, and the INHIBITION was -67.6%.
`CO[C@@]1(C)C[C@@H](O)C12CCN(C(=O)c1ccccc1C(C)=O)CC2` gave an INHIBITION of 40.7%.
In the case of `O=C(Nc1ccccc1)[C@H]1C[C@H]2CN(S(=O)(=O)c3ccccc3)C[C@@H]1O2`, the INHIBITION was 5.96%.
`CC(C)CS(=O)(=O)N1CCC2(CN(c3ccsc3)C(=O)CN2C)C1` (centres undefined) was tested, and the INHIBITION was 23.6%.
Work on `N#Cc1ccc(CN2CCN(c3ccncc3Cl)CC2=O)cc1` yielded an INHIBITION of 24.5%.
`Cc1nn(-c2ccccc2)c(C)c1-c1ccnc(N2CCCNCC2)n1` gave an INHIBITION of 85.8%.
Compound `Cn1c(CCC(=O)N2CCCC3(CNC(=O)O3)C2)nc2cccnc21` (centres undefined) has an INHIBITION of 22.5%.
For `CCc1[nH]n(C)c(=N)c1-c1ccc2c(c1)OCO2`, the INHIBITION was 53.6%.
`COCCNC(=O)[C@@H]1CN(c2ncccn2)C[C@H]2OCC[C@H]21` was tested, and the INHIBITION was 43.9%.
With `OCc1csc(N2CCCC(CO)(Cc3cccc(Cl)c3)C2)n1` (centres undefined) the INHIBITION was -14.9%.
Compound `CCN(CC)C(=O)Cn1c(=O)n(Cc2ccco2)c2ncccc21` has an INHIBITION of 51.5%.
